NPC1 prom act: activators of NPC1 promoter; 320,000 compounds, 2.4% hits; AID 485313; Potency, µM (highest dose often 9.22 µM), for inactives: at the highest dose activation, actives largely listed as activators; Huh7 NPC1 promoter luciferase reporter, 24 h; also: % of control where 0% means no effect; nearly all actives have a fitted effect of over 60% in size
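Compounds in DMSO were transferred onto Huh7 NPC1-luciferase reporter cells pre-incubated 2 h; after 24 h at 37 °C, Amplite reagent was dispensed and luminescence recorded 10 min later.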
ELG1 genotoxic: inducers of genotoxicity in HEK293T ELG1-luciferase cells; Potency, µM (doses to about 46 µM), inactives show at the top dose activity change, positive = activation, hits mostly activators; HEK293T ELG1-luciferase reporter, luminescence, 16 h; AID 504466; 330,000 compounds, 1.3% hits; also: % of control where 0% means no effect; nearly all actives have a fitted effect of over 60% in size
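Step 1: seed 2,000 HEK293T ELG1-luciferase cells per well. Step 2: add compound or DMSO, incubate 16 hr at 37 °C. Step 3: ONE-Glo, 30 min at room temperature, read luminescence.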
FLuc counter: inhibits or activates purified firefly luciferase, miR-21 counter-screen; P08659; purified FLuc, Km substrates, luminescence inhibition; Potency, µM (doses to about 57.5 µM), without a hit: at the highest dose activity change, negative = inhibition, usual class: inhibitors; 360,000 compounds, 6.9% hits; AID 588342;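 also: plate controls were vehicle for no effect and reference inhibitor for full effect; nearly all actives have a fitted effect of over 55% in size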
Target sequence (P08659 whole entry, looked up): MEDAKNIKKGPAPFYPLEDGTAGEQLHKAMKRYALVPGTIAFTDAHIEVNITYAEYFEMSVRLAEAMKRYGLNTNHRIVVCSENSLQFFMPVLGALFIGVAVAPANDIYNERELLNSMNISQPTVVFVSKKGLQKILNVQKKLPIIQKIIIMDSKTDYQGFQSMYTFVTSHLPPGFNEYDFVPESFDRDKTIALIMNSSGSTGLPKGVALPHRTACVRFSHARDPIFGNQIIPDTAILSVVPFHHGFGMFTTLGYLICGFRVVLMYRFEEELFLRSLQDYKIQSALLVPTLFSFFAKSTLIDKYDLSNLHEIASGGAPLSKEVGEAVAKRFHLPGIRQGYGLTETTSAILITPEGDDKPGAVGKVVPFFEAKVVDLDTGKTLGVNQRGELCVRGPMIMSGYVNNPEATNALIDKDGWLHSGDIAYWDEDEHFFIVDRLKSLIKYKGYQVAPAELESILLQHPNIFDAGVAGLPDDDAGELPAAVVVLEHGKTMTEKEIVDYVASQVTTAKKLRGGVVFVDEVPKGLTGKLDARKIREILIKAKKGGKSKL
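Purified P. pyralis luciferase, 10 nM final, with Km-level 10 uM D-luciferin and 10 uM ATP in 50 mM Tris acetate pH 7.5, 10 mM Mg acetate, 0.01% Tween-20, 0.05% BSA; 6-point qHTS titration about 60 µM downward; luminescence read.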
Luc counter: counter-screen: inhibitors of Kinase-Glo firefly luciferase. Q27757. AID 1379. 200,000 compounds, 0.28% hits. Potency, µM (highest dose often 38.3 µM), for the others: top-dose activity change, negative = inhibition, usual class: inhibitors. Kinase-Glo luciferase, ATP luminescence, 8 min; also: % is scaled to controls: 0 for no effect and ±100 for the full control effect; nearly all actives have a fitted effect of over 60% in size
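Substrate mix (final 50 mM imidazole pH 7.2, 50 mM KCl, 7 mM MgCl2, 10 uM ATP, 0.01% Tween 20, 0.05% BSA) plus pin-tool compound, then Kinase-Glo detection mix; 8 min ambient, luminescence read.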
Rab9 promoter act: Rab9 promoter activation; Huh7 Rab9 promoter-luciferase reporter, luminescence, 24 h; Potency, µM (doses to about 9.22 µM), for the others: at the top dose activation, negative = inhibition, actives largely listed as activators; 320,000 compounds, 2.8% hits; also: % of control where 0% means no effect; nearly all actives have a fitted effect of over 60% in size
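Quantitative HTS format; Huh7 Rab9-luciferase reporter cells (1500/well) receive compound 2 h post-plating, incubate 24 h at 37 °C, then get luciferase reagent for 10 min before luminescence reading.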
SMN2 splice up: enhancers of SMN2 splice variant expression | HEK293 SMN2-luciferase splicing reporter, luminescence, 30-36 h | Potency, µM (series often up to 46.1 µM), without a hit: top-dose activity change, positive = activation, actives largely listed as activators | 210,000 compounds, 2.8% hits; also: % of control where 0% means no effect; nearly all actives have a fitted effect of over 55% in size
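qHTS luciferase splicing reporter: luminescence rises when SMN2 exon 7 is included in transfected HEK293 cells. Compound exposure lasted 30-36 h at 37C, with 4.5 mM final sodium butyrate as control, followed by a ONE-Glo read.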
* = called active by the depositor; ? = inconclusive; . = not tested or not shown; [ ] = remark or other dose. Rows were chosen to be rich in hits. Some 7.5% of all compounds tested hit in one or more screens of this group. Calls follow the shape of the dose curve; as a rule, active = well fitted curve in the direction sought with a large enough effect; inconclusive = small, poorly fitted or top-dose-only effect, or another doubt; inactive = no such curve, though single readings can be large; an effect the other way counts as inactive or inconclusive. Potency is read from the fitted curve at half-maximal effect.

SMILES	NPC1 prom act	ELG1 genotoxic	FLuc counter	Luc counter	Rab9 promoter act	SMN2 splice up
Cc1cccc(Nc2cc(C)nc3nc(-c4ccccc4)nn23)c1	.	.	-7.5%	.	.	-6.0%
C/C(CC(=O)N1CCCC1)=N\NC(=O)c1cc2ccccc2cc1O	14.4%	-8.5%	15.1µM*	.	0.9%	.
CC1CCCN(C(=O)CNC(=O)c2sc3ccccc3c2Cl)C1 (configuration not stated)	?	?	15.1µM*	.	2.51µM*	.
COC(=O)c1ccc(COC(=O)c2cccnc2Cl)cc1	14.3%	?	?	.	22.6%	.
COC(=O)CCc1sc(Nc2ccccc2)nc1-c1ccc(OC)cc1	14.8%	?	23.9µM*	1.5%	24.9%	?
COc1ccc(-c2nnc(CSc3ncnc4sc5c(c34)CCC5)o2)cc1OC	-1.8%	23.1µM*	10.9%	-10.7%	-3.0%	-3.9%
CC(=O)Nc1cccc(-c2csc(Nc3ccccn3)n2)c1	1.26µM*	?	1.51µM*	-4.0%	1.12µM*	11.2µM*
[O-][n+]1c(/C=C/c2ccccc2)ccc2ccccc21	3.98µM*	6.51µM*	0.849µM*	.	2.82µM*	.
CCOC(=O)N1CCc2c(sc3c2c(=O)n(-c2ccccc2)c(=O)n3CC(=O)Nc2ccc(OC)cc2OC)C1	.	.	-0.2%	.	.	-3.8%
CC(C)n1cc(C(=O)NC2CC(C)(C)Cc3c2cnn3-c2ccccc2)cn1 (configuration not stated)	-4.3%	-1.3%[9.26 µM]	6.8%	.	4.0%	.
COc1ccccc1/C=C/C=N/NC(=O)c1ccccn1	2µM*	-8.7%	8.49µM*	-4.5%	1.12µM*	11.2µM*
CC(C)CN1CCC2(CC1)CCN(S(=O)(=O)c1ccccc1)CC2	.	.	.	1.8%	.	-9.6%
Cn1c(SCC(=O)N2CCOCC2)ncc(C(=O)Nc2ccccc2)c1=O	.	.	0.5%	.	.	.
COc1ccccc1N=Nc1nc(-c2ccccc2)c(-c2ccccc2)[nH]1	-2.9%	-6.9%	12µM*	-3.4%	0.1%	0.3%
O=c1cc(-c2ccc(O)cc2)oc2ccc3ccccc3c12	0.891µM*	?	0.0675µM*	.	?	.
Nc1nc2ccccc2n1/N=C/c1ccc(-c2ccccc2)o1	?	?	?	-2.8%	3.98µM*	27.1%
NC(=S)N/N=C\c1c[nH]c2ccccc12	.	.	.	-4.6%[7.66 µM]	.	-7.7%[9.22 µM]
Cc1ccc(S(=O)(=O)N2CCCc3cc(NS(=O)(=O)c4ccc(C)c(C)c4)ccc32)cc1	.	.	0.9%	.	.	.
CC(=O)c1sc2nc(C)cc(C)c2c1N	0.2%	-2.2%	-14.7%	0.7%	1.4%	?
OC[C@H]1NC[C@H](O)[C@@H](O)[C@H]1O	.	.	.	1.2%	.	.
CN(C(=O)c1cccnc1)c1nnc(-c2cccnc2)s1	8.6%	6.8%	-7.6%	-1.0%	11.0%	2.7%
COCC1CCN(C(=O)c2ccc(OC3CCN(Cc4ccccn4)CC3)cc2)C1 (configuration not stated)	-1.7%	?	3.7%	.	0.9%	.
O=C(NC(=S)Nc1cccc(Cl)c1N1CCCCC1)c1ccco1	-3.8%	-0.3%	6.9%	0.4%	0.9%	-17.5%
COc1ccccc1N1CCN(C2CCN(C(=O)COc3cccc(C)c3)CC2)CC1	1.1%	-4.4%	-1.4%	-1.2%	-6.6%	4.7%
Cc1ccsc1C(=O)Nc1ccc(OCc2ccccc2)cc1	1.58µM*	?	1.51µM*	.	1.12µM*	.
O=C(CCSc1ccccc1)N1CCN(c2ccccc2)CC1	2.82µM*	?	19µM*	2.6%	2.82µM*	22.4µM*
O=C1C(=Cc2ccc(Br)o2)C(=O)c2ccccc21	9.1%	7.1%	13.5µM*	-6.5%	21.7%	9.2%
O=C(NCCC1=CCCCC1)c1cnccn1	?	14.6µM*	?	-0.9%	3.16µM*	11.2µM*
CC1CCc2c(sc3ncnc(SCC(=O)c4ccccc4)c23)C1 (configuration not stated)	13.3%	11.4%	-7.7%	3.6%	22.3%	?
CCc1ccc(C(C)NC(=O)COC(=O)c2ccc(-n3cnnn3)cc2)cc1 (configuration not stated)	.	-0.1%	.	.	.	.

High-throughput results deposited in PubChem BioAssay by National Center for Advancing Translational Sciences (NCATS).
